Screening results as filed in PubChem.
HT1080 IDH1KD tx – kills HT-1080 cells with IDH1 knockdown; 360,000 tested, 2% active; Potency, µM (series often up to 46.1 µM), inactives show top-dose activity, negative = toxicity, most hits filed as cytotoxic; HT-1080 IDH1 knockdown viability, ATP luminescence, 48 h;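 also: potency is read from the fitted curve at half-maximal effect; 0% = DMSO wells and -100% = cell-free medium wells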
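In this qHTS, HT-1080 cells depleted of IDH1 are exposed for 48 h at 37 °C to compound titrations. Toxicity is scored from CellTiter-Glo luminescence, with DMSO as full viability and medium alone as none.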
IL-1B inflam inh – inflammasome signaling inhibition, IL-1 beta readout; THP-1 LPS/ATP IL-1B secretion, AlphaLISA, 16 h; hits give low values; activity change, % at 57.5 µM; 360,000 tested, 4.7% active; in the data active = activity change below about -50%; inconclusive = mostly about -30% to -49%
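Secreted IL-1B measured by AlphaLISA bead assay after 16 h compound exposure of THP-1 cells; compounds (final up to 57.5 uM) added 1 h before LPS (250 ng/mL) and ATP (1.25 mM) stimulation; lower signal means less secretion.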
TDP1 cell CPT – DT40-hTDP1 cell growth loss with CPT | chicken DT40 Tdp1-/-;hTDP1 cells + 20 nM CPT, ATP luminescence, 48 h | Potency, µM (top dose mostly 46.2 µM), inactives show at the top dose activity change, negative = growth inhibition, actives largely listed as inhibitors | 420,000 tested, 12% active | AID 686979; also: potency is read from the fitted curve at half-maximal effect; nearly all actives have a fitted effect of over 55% in size
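Chicken DT40 Tdp1-/- cells complemented with human TDP1, 400 cells/well, exposed to compounds plus 20 nM camptothecin for at least 48 h at 37 C; viability read as ATP content by CellTiter-Glo luminescence.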
TDP1 cell noCPT – qHTS for Inhibitors of human tyrosyl-DNA phosphodiesterase 1 (TDP1): qHTS in cells in absence of CPT | DT40 Tdp1-/- hTDP1 cells, no CPT, ATP luminescence, 48 h | Potency, µM (titrated, usually from 46.2 µM), for the others: at the top dose activity change, negative = growth inhibition, most hits filed as inhibitors | 420,000 tested, 15% active | AID 686978, 2013; also: potency is read from the fitted curve at half-maximal effect; nearly all actives have a fitted effect of over 55% in size
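DT40 Tdp1-/-;hTDP1 cells, no CPT (DMSO vehicle only), 400 cells/well; compounds pin-transferred; ≥48 hr, 37 °C; CellTiter-Glo 30 min RT dark, luminescence read.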
ALOX12 inh – inhibitors of human 12S-lipoxygenase ALOX12; P18054; purified 12hLO, xylenol orange hydroperoxide absorbance; AID 1671190; Potency, µM (series often up to 108 µM), without a hit: top-dose activity change, negative = inhibition, most hits filed as inhibitors; 580,000 tested, 1.1% active; also: potency is read from the fitted curve at half-maximal effect
Target sequence (P18054 whole entry, looked up): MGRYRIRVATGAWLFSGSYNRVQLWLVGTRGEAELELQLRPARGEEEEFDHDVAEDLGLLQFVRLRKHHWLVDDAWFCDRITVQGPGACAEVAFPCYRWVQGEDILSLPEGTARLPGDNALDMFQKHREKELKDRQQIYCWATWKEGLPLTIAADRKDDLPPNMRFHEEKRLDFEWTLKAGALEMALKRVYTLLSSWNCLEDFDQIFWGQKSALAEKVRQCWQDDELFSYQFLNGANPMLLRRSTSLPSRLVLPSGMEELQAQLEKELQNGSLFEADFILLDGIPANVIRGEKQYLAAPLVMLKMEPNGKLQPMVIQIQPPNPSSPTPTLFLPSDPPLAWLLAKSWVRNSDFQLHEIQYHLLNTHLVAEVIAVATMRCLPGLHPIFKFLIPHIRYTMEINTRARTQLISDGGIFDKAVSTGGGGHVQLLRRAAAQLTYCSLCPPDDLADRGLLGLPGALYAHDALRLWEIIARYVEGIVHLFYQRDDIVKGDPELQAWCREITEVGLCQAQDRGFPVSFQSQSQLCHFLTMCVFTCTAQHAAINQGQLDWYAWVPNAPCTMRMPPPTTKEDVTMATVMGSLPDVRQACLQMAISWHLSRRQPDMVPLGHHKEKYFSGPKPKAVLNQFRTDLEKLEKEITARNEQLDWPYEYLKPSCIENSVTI
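Purified human 12hLO (150 nM final) in 25 mM Hepes, 0.01% Triton X-100, pH 7.0 was preincubated 15 min at room temperature with compound. Then 40 uM arachidonic acid was added, 30 min. Hydroperoxide was read by Fe-XO absorbance ratio 573/405 nm.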
HT1080NT lethal – kills 2HG-producing HT-1080-NT fibrosarcoma cells. AID 686970. HT-1080-NT fibrosarcoma viability, CellTiter-Glo ATP luminescence, 48 h. Potency, µM (top dose mostly 46.1 µM), for inactives: top-dose activity, negative = less viability, most hits filed as cytotoxic. 360,000 tested, 1.6% active;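 also: NT is the 2HG producing partner of a matched IDH1 knockdown line; potency is read from the fitted curve at half-maximal effect; 0% = DMSO-treated cells and -100% = media-only wells without cells; nearly all actives have a fitted effect of over 55% in size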
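Viability of the 2HG-overproducing fibrosarcoma line after 48 hours of compound exposure at 37 degrees C was determined by luminescence with CellTiter-Glo, and concentration-effect curves were then fitted and categorized.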
Numbers without * were called inactive; i = inactive; ? = inconclusive; / = not tested or not shown; [ ] = remark or other dose. Shown is part of a subset that was picked to be rich in hits. Unless noted, calls follow the shape of the dose curve; as a rule, active = well fitted curve in the direction sought with a large enough effect; inconclusive = small, poorly fitted or top-dose-only effect, or another doubt; inactive = no such curve, though single readings can be large; an effect the other way counts as inactive or inconclusive. Unless noted, % is scaled to controls: 0 for no effect and ±100 for the full control effect.

SMILES | HT1080 IDH1KD tx | IL-1B inflam inh | TDP1 cell CPT | TDP1 cell noCPT | ALOX12 inh | HT1080NT lethal
COc1ccc(S(=O)(=O)N2CCN(Cc3ccco3)CC2)cc1 | 16% | -14 | -17% | -23% | 2.5µM* | 21%
COc1ccc(NC(=O)CN(c2cc(C)cc(C)c2)S(=O)(=O)c2c(C)n[nH]c2C)cc1 | ? | -8 | 29µM* | ? | 5% | ?
O=C(Nc1ccccc1)C1CCN(S(=O)(=O)c2ccc3c(c2)CCCN3C(=O)C2CCC2)CC1 | / | / | ? | ? | 4% | /
Cc1cc(S(=O)(=O)NCc2ccccc2)ccc1OCC(=O)NCc1ccccn1 | -5% | -6 | -10% | -25% | 49% | -3%
CC(C)=CCN1CCN(CC2CCCO2)CC1 (stereo unspecified) | / | / | / | / | -8% | /
Cc1ccccc1Nc1nc(N)c2ccccc2n1 | 16µM* | -96* | ? | ? | -2% | ?
CCc1ccc(-n2c(SCC(=O)c3ccc4c(c3)NC(=O)CO4)nc3ccccc3c2=O)cc1 | 8% | 53 | ? | 21µM* | 0% | 0%
COCCCNc1oc(/C=C/c2ccc(OC)c(OC)c2)nc1C#N | / | / | / | / | -11% | /
CCOc1ccc(C(=O)OCC(=O)N(Cc2ccccc2)Cc2ccccc2)cc1OC | -9% | -4 | 21µM* | ? | 13% | -12%
CC(=O)Nc1ccc(S(=O)(=O)N2CCN=C2SCc2ccc([N+](=O)[O-])cc2)cc1 | ? | -28 | 12µM* | 7.3µM* | i | ?
NNC(=O)c1ccc(COc2ccc3ccccc3c2)cc1 | -17% | 33 | ? | 21µM* | 4% | ?
CCCCCn1c(N2CCCC(C)C2)nc2c1c(=O)[nH]c(=O)n2C (stereo unspecified) | / | / | / | / | -17% | /
Cc1ccc(S(=O)(=O)N2CCOCC2)cc1C(=O)NCC1CCCCC1 | 9% | -8 | -12% | -11% | -7% | -6%
Cn1cc(C(=O)N/N=C/c2cccs2)c2ccccc21 | ? | -11 | 6% | 8.2µM* | 30% | -30%
COc1ccccc1N1CCN(C(=O)/C=C/c2ccccc2)CC1 | 0% | 4 | ? | 16µM* | 0% | -2%
Cc1cc([N+](=O)[O-])ccc1-c1ccc(/C=N/NC(=O)c2ccc(Br)o2)o1 | 0% | ? | ? | ? | -17% | -1%
COc1ccc(OC)c(S(=O)(=O)Nc2c(NC3CCCCC3)c3ccccc3oc2=O)c1 | -3% | -2 | ? | ? | / | -8%
COc1cccc(NC(=O)Nc2ccc3snnc3c2)c1 | / | / | ? | ? | 0% | /
Cc1cc(C)c(S(=O)(=O)N2C[C@H]3CON(C)[C@H]3C[C@H]2c2ccc(-n3ccnc3)cc2)c(C)c1 | / | / | / | / | 8% | /
COc1ccc2c(c1)CCC1=C2NC(=S)NC1c1ccc(N(C)C)cc1 (stereo unspecified) | -24% | -17 | ? | 16µM* | ? | 1%
CCc1ccc(NC(=O)CC2C(=O)N(c3ccc(F)cc3)C(=O)N2Cc2ccc(F)cc2)cc1 (stereo unspecified) | / | / | 13µM* | ? | -27% | /
CCc1ccc(-c2nc3cc(NC(=O)c4cc5ccccc5cc4OC)ccc3o2)cc1 | / | / | ? | 13µM* | -6% | /
COc1cc(/C=C/C(=O)N2CCN(c3ccccn3)CC2)cc(OC)c1OC | 6% | 0 | ? | 23µM* | 1% | 7%
COc1ccc(OC)c(CNC(=O)CCn2c(=O)c3cccn3c3ccc(F)cc32)c1 | 0% | 23 | ? | ? | -20% | 4%
O=C(CN1C(=O)NC(Cc2c[nH]c3ccccc23)C1=O)Nc1ccc(F)cc1F (stereo unspecified) | 0% | -15 | 3% | -5% | -8% | -5%
SMILES | HT1080 IDH1KD tx | IL-1B inflam inh | TDP1 cell CPT | TDP1 cell noCPT | ALOX12 inh | HT1080NT lethal
Cc1ccc(-c2nnn3c2nc(NC2CCC(C)CC2)c2ccccc23)cc1 (stereo unspecified) | / | / | -12% | ? | -20% | /
Cc1cc(=O)c2ccc(C(F)(F)F)cc2[nH]1 | 11% | 10 | -13% | ? | ? | 10%
N#C/C(=C/c1ccc(-c2ccccc2)cc1)C(N)=O | / | / | / | / | 39% | /
Cc1ccccc1NC(=O)COC(=O)c1ccc(S(C)(=O)=O)c([N+](=O)[O-])c1 | 10µM* | -96* | 2.5µM* | 4µM* | -5% | ?
O=C(NNC(=S)NC(=O)c1cccnc1)c1ccccc1 | -29% | 42 | ? | 23µM* | ? | -3%
C[C@H]1CN([C@@H](C)CO)C(=O)c2cc(Br)cnc2O[C@@H]1CN(C)C(=O)Nc1ccc(C(F)(F)F)cc1 | -4% | 4 | 21µM* | 23µM* | -10% | -12%
COc1cccc(Cn2c(=O)c(-c3cccs3)nc3cnc(N4CCNCC4)nc32)c1 | / | / | ? | 18µM* | ? | /
O=C1NC(Cc2cnc[nH]2)C(=O)N2CCCC12 (stereo unspecified) | / | / | / | / | -8% | /
CSc1ccc(CCNC(=O)c2ccc(CS(=O)Cc3ccc(Cl)cc3)o2)cc1 (stereo unspecified) | -23% | ? | ? | 21µM* | ? | -9%
c1ccc(NC2=NCCN2CCC2CCCCC2)cc1 | -1% | 0 | 23µM* | ? | 2% | 4%
Cn1c(SCC(=O)NCc2ccccc2)nc2ccccc21 | 1% | 0 | -28% | -12% | -23% | 0%
O=c1cc(Br)c(O)c(Br)cc1Br | 15% | ? | ? | 18µM* | ? | 9%
Cc1ccc(NC(=O)CSc2nc3ccccc3c3nc4ccccc4n23)cc1 | 0.28µM* | 44 | 0.65µM* | 0.58µM* | 5% | 0.4µM*
COC(=O)c1sc(N2C(=O)c3oc4ccccc4c(=O)c3C2c2ccc(O)cc2)nc1C (stereo unspecified) | / | / | -19% | -2% | ? | /
COC(=O)[C@@]1(Cc2ccccc2)[C@H]2C(=O)N(C)C(=O)[C@H]2[C@H]2CN=C(SCc3ccc(Cl)cc3)N21 | -3% | 0 | 13µM* | 12µM* | -26% | -9%
OC(CN1CCN(C(c2ccccc2)c2ccccc2)CC1)c1ccccc1 (stereo unspecified) | 7% | 0 | ? | ? | / | 0%
O=C1CCCCN1CC(=O)N1CCCC(CCc2ccc(F)cc2F)C1 (stereo unspecified) | / | / | / | / | -29% | /
COc1cccc([C@@H]2CN(C(=O)c3cnn(C)c3)C[C@H]2C(=O)O)c1OC | / | / | / | / | -15% | /
CC1=NN(CCC#N)C(=O)/C1=C/c1ccc(N(C)C)cc1 | 20% | -7 | 9% | ? | 15% | 13%
O=C(NCCc1ccccc1Cl)c1sc2ncccc2c1-n1cccc1 | / | / | 23µM* | ? | -6% | /
Cc1onc(-c2ccccc2Cl)c1C(=O)Nc1nnc(-c2ccc(Br)cc2)s1 | -16% | 19 | 16µM* | ? | 8% | -17%
C=CC[C@@H](CC(=O)N(CCO)Cc1ccccc1)C(=O)N[C@H](COC(=O)[C@@H](CC=C)Cc1ccc(F)cc1)Cc1ccccc1 | ? | -64* | ? | 23µM* | ? | ?
CCCSc1nc2c(c(=O)[nH]c(=O)n2C)n1CC(O)COc1ccc(Cl)cc1 (stereo unspecified) | / | / | / | / | -13% | /
COc1ccc(N2C(=O)CSC23CCN(C(=O)c2ccccc2Br)CC3)cc1 | / | / | / | / | 47% | /
